Source: PubChem (Sanford-Burnham Center for Chemical Genomics)
Rows were chosen to be rich in hits. Some 3.1% of all compounds tested hit in one or more screens of this group.
KKLEB tox – reduces viability of KKLEB cystic fibrosis airway cells; KKLEB CF airway cells viability, ATPlite luminescence, overnight; active compounds read low; cells stimulated with P. aeruginosa culture filtrate; activity change (cytotoxicity), % at 5 µM; 0.36% of 360,000 active;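 active = corrected activity change at or below -50% at 5 µM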
PPC-1+TRAIL kill – kills PPC-1 cancer cells in the presence of TRAIL; PPC-1 cells + TRAIL, ATPLite viability luminescence; AID 1443; 0.41% of 220,000 active; cell killing (% activity), % at 4 µM or 5 µM;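 active = cell killing above 50% in the first pass at 4 µM, then a duplicate retest at 5 µM averaging 50% or more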;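 also: plate controls were cells with TRAIL plus DMSO for no effect and medium-only wells lacking cells for full effect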
C8 TRAIL sens – caspase-8 TRAIL sensitization. NB7+C8 cells + TRAIL, ATPlite viability luminescence. inhibition (viability loss, TRAIL sensitization), % at 10 µM. 1% of 360,000 active;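 active = compounds causing at least 50% loss of cell viability in the single-dose screen, relative to plate controls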
HIF-2a inh – blocks HIF-2a reporter activity | 786-0 RCC cells HIF-2a reporter, luciferase luminescence, overnight | AID 624352 | inhibition, % at 18.8 µM | 0.72% of 360,000 active;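 active = inhibition of the luminescence signal of 40% or more relative to plate controls, in a single-dose primary screen at 18.75 µM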
Peg3 promoter – reduces Peg3 promoter-driven luciferase expression in HeLa; HeLa PEG-Prom luciferase reporter, luminescence, overnight; inhibition, % at 20 µM; 1.7% of 360,000 active; AID 588405;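 active = inhibition of at least 50% at 20 µM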
CF NFkB block – blocks PAF-induced NF-kB reporter in cystic fibrosis cells. inhibition, % at 5 µM. KKLEB NF-kB-GFP reporter, GFP fluorescence overnight. 0.86% of 360,000 active. AID 588850;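 active = at least 50% inhibition at 5 µM, scaled per plate between neutral and stimulator controls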;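 also: PAF is a Pseudomonas aeruginosa culture filtrate used as stimulus; plate controls were PAF-stimulated DMSO wells for no effect and unstimulated DMSO wells for full effect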
* marks the source's active call; other numbers are inactive results; · = not tested or not shown.

SMILES	KKLEB tox	PPC-1+TRAIL kill	C8 TRAIL sens	HIF-2a inh	Peg3 promoter	CF NFkB block
COc1cc(C)ccc1S(=O)(=O)NC(=O)C1(C)CCN1C(=O)c1ccc(C(F)(F)F)nc1C (stereo not drawn)	-3	·	-10	5	4	8
COc1ccc(N(CC(=O)Nc2ccccc2OC)S(=O)(=O)c2ccc(NC(C)=O)cc2)cc1	-12	·	20	17	31	11
Cc1ccnn1-c1ccc(C(=O)OCC(=O)Nc2ccc(F)cc2)cc1	-2	·	-2	-134	-137	-19
COc1cc(OC)cc(C(=O)O/N=C(\N)c2cccc(C)c2)c1	22	·	32	-182	-69	-14
C=CCN1C(=O)/C(=C\c2cc(Br)c(OCc3ccccn3)c(OC)c2)SC1=S	-39	14	6	14	3	50*
COc1cc2c(cc1OC)[C@@H](NC(=O)COc1ccccc1)[C@H](OCc1ccccc1)C2	-7	·	-4	-7	9	0
CC(C)(C)C(=O)Nc1ccc(-c2nc3ccccc3c(=O)o2)cc1	1	41	59*	6	2	10
O=C1C=C(Nc2cccnc2)c2ccccc2C1=O	10	·	70*	17	25	54*
Cc1ccccc1CN1CCN(C2CCC2)CC1CCO (stereo not drawn)	5	·	0	17	0	-13
CN(C(=O)Cn1cc(C(F)(F)F)cc(Cl)c1=O)C1CCS(=O)(=O)C1 (stereo not drawn)	-9	·	-7	5	7	-9
O=C(Nc1nc(=O)c2ccccc2s1)c1ccc(Cl)cc1	10	29	67*	-161	-216	4
Cc1[nH]c2ccccc2c1CN1CCC(Cc2ccccc2)CC1	-19	21	-7	1	78*	25
O=C(Nc1nc2ccccc2[nH]1)c1ccc(Cl)cc1	-30	·	87*	-54	-77	-18
C[C@H](CO)N1C[C@H](C)[C@@H](CN(C)S(=O)(=O)c2ccccc2)Oc2c(NC(=O)NC3CCCCC3)cccc2C1=O	-16	·	-10	9	3	-5
CCc1nn(CC(=O)NCCC2=CCCCC2)c(=O)c2cc3cc(F)ccc3n12	-11	·	24	12	25	26
CSCCC(NS(=O)(=O)c1ccc2c(c1)OCCO2)C(=O)N(C)Cc1ccc(C)cc1 (stereo not drawn)	-13	·	-5	14	18	6
Cc1ccc2nsnc2c1S(=O)(=O)N(Cc1cc2cccc(C)c2[nH]c1=O)CC1CCCO1 (stereo not drawn)	-20	12	10	6	84*	35
c1ccc(CNc2nc(NCCc3ccncc3)c3sccc3n2)cc1	-6	·	33	2	54*	6
CCc1ccccc1NC(=O)CN(C)C(=O)Cn1cnc2ccc(Cl)cc2c1=O	16	·	-18	4	10	-26
COc1ccnc(Oc2ccccc2)c1C(=O)N/C=N/OCc1ccc(F)cc1Cl	-26	19	-3	-12	57*	40
CC(SCc1ccccc1)C(=O)Nc1ccc(F)cc1 (stereo not drawn)	10	-17	-12	-42	-24	6
O=C(Nc1cccc(Cl)c1N1CCCCC1)c1ccc(N2CCOCC2)c([N+](=O)[O-])c1	-68*	17	19	11	19	65*
Cc1ccccc1-c1nnc(-c2cccc3ccccc23)o1	-42	·	51*	-263	-330	0
COc1ccc(NC(=O)c2cccc3c2C(=O)c2ccc(-c4ccc(F)cc4OCc4ccccc4)cc2S3(=O)=O)cc1	-57*	·	59*	-31	47	46
COc1ccc(-n2nc(C(=O)NCC(=O)NCCc3ccc(OC)c(OC)c3)c3ccccc3c2=O)cc1Cl	-13	·	16	11	46	8
SMILES	KKLEB tox	PPC-1+TRAIL kill	C8 TRAIL sens	HIF-2a inh	Peg3 promoter	CF NFkB block
CC[N+]1(C)CCC(O)(c2ccc(OC)cc2)C(C(=O)c2ccc(OC)cc2)C1 (stereo not drawn)	-20	·	4	14	103*	50*
CC(C)OC(=O)c1ccc(NCc2cc(O)ccc2O)cc1	-9	·	73*	35	46	72*
O=C(N/N=C/c1ccc(F)cc1)c1c(O)c2ccccc2[nH]c1=O	-44	12	34	-4	28	46
CC(=O)C1CN(S(=O)(=O)c2ccc(C)cc2)C(c2ccccc2)CC1C (stereo not drawn)	·	·	6	5	·	·
Cc1ccc(C(=O)O/N=C(\N)c2ccccn2)cc1C	-12	·	81*	-6	76*	1
Cc1ccc(C)c(S(=O)(=O)N2CCCOC2CNC(=O)C(=O)NCc2ccccn2)c1 (stereo not drawn)	7	·	-16	19	14	-11
COc1ccccc1C(=O)Nc1ccc2oc(-c3ccc(F)cc3)nc2c1	6	53*	13	-94	-114	-5
Cc1cccc(-c2ccc3[nH]c4c(c3c2)CCN2C[C@@H]([C@H](C)O)[C@@H](N(C)C(=O)NC3CCCCC3)C[C@@H]42)c1	-2	·	24	14	21	17
COc1ccc(Nc2nc(N)nc(CCl)n2)cc1	-20	30	92*	-81	-59	28
O=C(Oc1c(CN2CCOCC2)cc(Cl)c2cccnc12)c1ccc(F)cc1	12	35	55*	28	40	3
Cc1sc2cc3c(c(C(=O)c4ccccc4)[n+]2c1C)-c1cccc2cccc-3c12	·	-3	·	·	·	·
CC(C)C(N)c1csc(NC(=O)Nc2ccc(OC(F)(F)F)cc2)n1 (stereo not drawn)	-6	·	16	-34	97*	33
COc1ccc(OCCOc2ccc(/C=C3\C(=N)N4N=C(C)SC4=NC3=O)cc2)cc1	20	·	3	-16	-32	-7
Cc1cc(C(=O)Cn2nc(C(=O)O)c3ccccc3c2=O)c(C)n1-c1ccc(F)cc1	-14	57*	33	-151	-148	15
S=c1nc[nH]c2c1ncn2C1CCCO1 (stereo not drawn)	2	31	73*	-114	17	-5
C=CCNc1nc(NCc2ccc(N(C)C)cc2)c2sc(-c3ccccc3)cc2n1	2	·	21	-277	70*	-28
COCCNC(=O)CSc1nc2cc(OC)c(OC)cc2c(=O)n1Cc1ccc(OC)cc1	-10	24	-3	19	7	-6
O=C(N/N=C/c1cc([N+](=O)[O-])ccc1N1CCNCC1)c1ccc([N+](=O)[O-])cc1	-7	26	38	28	103*	-5
O=C(NC(c1ccccc1)c1ccsc1)C1CCN(CCOc2ccc(Cl)cc2Cl)CC1 (stereo not drawn)	-31	·	-11	-13	54*	8
COCC(=O)O[C@]1(CCN(C)CCCc2nc3ccccc3[nH]2)CCc2cc(F)ccc2[C@@H]1C(C)C	-13	14	22	6	90*	9
COC(=O)c1ccccc1NC(=O)c1ccc2c(c1)OCCCO2	11	·	16	-135	-132	-9
CCOC(=O)C1=C(C)N=c2s/c(=C\c3ccc(OCC(=O)O)cc3)c(=O)n2C1c1ccccc1OC (stereo not drawn)	22	·	-20	23	4	3
